ChEMBL document CHEMBL4513216, “Probing the Open Global Health Chemical Diversity Library for Multistage-Active Starting Points for Next-Generation Antimalarials” (ACS Infect Dis, 2020)
Screen size: about 68,000 compounds; about 2,700 (4%) showed an effect of 50% or more. The list comes from a sample in which strong results are over-represented; it also holds similar structures and randomly drawn compounds.

Each compound was assayed on Plasmodium berghei (assay: Screen against P. berghei liver stage (PbLuc), transformed with Luciferase, at 2uM). Conditions: tested at 2 uM.
Assay type: functional, HepG2

SMILES | INHIBITION [%]
CC(C)NC(=O)[C@@H]1CC[C@@H]2[C@@H](CCN2Cc2cn(C)c3ccccc23)O1 | 29.43
CCCN(CCc1ccccn1)C(=O)CCc1cnn(C)c1 | -46.85
CC(C)NC(=O)CS(=O)(=O)Cc1cc(Cl)c2c(c1)OCCO2 | 14.82
O=C1CCC2(CCCN(C(=O)Cc3ccccc3)C2)N1 (stereo not drawn) | 60.05
OC(c1ccccn1)C1CCN(Cc2cc3n(n2)CCCNC3)CC1 (stereo not drawn) | -29.69
CN1CCCCCC1C(=O)NCCCn1ncc2ccccc21 (stereo not drawn) | 54.78
N#Cc1ccc(NCc2cccc(OCC3CCCO3)c2)nc1 (stereo not drawn) | 42.35
O=C(NC1CCc2[nH]c(=O)ccc2C1)C1CCOCC1 (stereo not drawn) | 0.79
CN1C(=O)C2(CCN(CCO)C2)c2ccccc21 (stereo not drawn) | 59.33
CCNc1ncc(C(=O)NCc2ccc3nsnc3c2)cn1 | 86.69
CCN(Cc1ccoc1)C(=O)C1CN(C(=O)OC(C)(C)C)C1 | 52.03
Fc1cccc(CN2CCOC3(COCCN(CC4CC4)C3)C2)c1 (stereo not drawn) | 3.11
Cc1cc(C)c(CNC(=O)N2CCN(c3ccccn3)CC2)c(=O)[nH]1 | 7.64
Cn1cc(S(=O)(=O)Nc2ccc3[nH]c(C4CCC4)nc3c2)cn1 | 48.21
COCC(=O)N1CCC(c2csc(NC(C)=O)n2)CC1 | -2.2
Cc1ccc(C(=O)NCCNC(=O)c2cncnc2C)cc1F | -9.98
CCOC(=O)N1CCC(NC(C)c2ccccc2-n2cccn2)CC1 (stereo not drawn) | 52.89
CCC[C@@H]1CN(C(=O)Cc2sc(C)nc2C)C[C@H]1C(=O)O | 53.55
COCCN1CC[C@H]2CN(c3cc(OC)ncn3)C[C@@H]2C1=O | -25.53
CCN(CC)c1ncc(Cl)c(C(=O)NC2CCC(O)CC2)n1 (stereo not drawn) | -2.22
Cn1ncc2c1CCCN(C(=O)C1CCC1)C2 | 7.46
Cc1ccc(CN2CC[C@H]3CO[C@H](CN(C)C)[C@H]3C2)o1 | -5.44
Cc1nc(-c2ccsc2)ccc1C(=O)NCCN1CCOCC1 | 13

SMILES | INHIBITION [%]
COc1c(C)cnc(CN2CCCC2c2noc(C)n2)c1C (stereo not drawn) | 4.87
CC(NC(=O)N1CCCCCC1)c1ccc(S(N)(=O)=O)cc1 (stereo not drawn) | -36.8
CCN(Cc1nonc1C)C(=O)c1cc(C(F)(F)F)nn1C | -12.5
Cc1cc(C)c(C(=O)N2CCCC(C(=O)CCc3ccccc3)C2)cn1 (stereo not drawn) | 0.73
Cc1cnn(CC2CN(Cc3nc(-c4ccccn4)no3)CCO2)c1 (stereo not drawn) | -5.09
c1ccc(-c2nc(CN3CCCC3Cn3cncn3)no2)cc1 (stereo not drawn) | -5.3
Nc1nnc(Cn2nnc(-c3ccccc3F)n2)s1 | 39.58
NC(=O)N1CCC2(CC1)CN(c1ccsc1)C(=O)CO2 | -12.73
CCC(Nc1cccc(OC)c1)C(=O)NCc1ccc2c(c1)OCO2 (stereo not drawn) | 11.6
Cc1cccc(-c2nc(C)nn2CC(=O)NC(C)C)c1 | -15.28
Cc1cn2nc(N3CCCC3C(=O)N3CCOCC3)sc2n1 (stereo not drawn) | -11.41
COc1ccc(Cl)cc1C(=O)NCC1CCN(C(=O)c2ccoc2)CC1 | 17.33
CC(C)COCC1CN(Cc2ccoc2)Cc2ncn(C)c21 (stereo not drawn) | -13.32
N[C@@H]1CCC[C@@H](Oc2ccc(F)cc2Oc2cccc(F)c2)[C@@H]1O | 35.73
O=C1[C@@H]2CC[C@@H](CN(c3ncnc4ccsc34)C2)N1CC1CC1 | 62.51
Cc1cc(C)n(C2CCCN(C(=O)CCNc3ncccn3)C2)n1 (stereo not drawn) | 70.27
O=C(NCC1CC1)c1ccc(NC(=O)c2ccco2)cc1 | 24.44
Cn1c(-c2ccccc2Cl)nc2cc(C(=O)NCC3(CO)CC3)cnc21 | 58.53
CCC(CC)c1cc(CNC(=O)N2CCOCC2CC)on1 (stereo not drawn) | -8.83
CC(NCc1c(C(C)C)nn(C)c1N(C)C)C(=O)NC1CCCC1 (stereo not drawn) | 10.04
CC(C)c1cccc(-n2cc(O)c(C(N)=O)n2)c1 | 11.9
c1csc(C(CNCc2cccc3c2OCO3)N2CCOCC2)c1 (stereo not drawn) | 42.62
CC(C)n1cnc2c1C(C(=O)N1CCCC1)N(S(C)(=O)=O)CC2 (stereo not drawn) | 29.19

SMILES | INHIBITION [%]
CC(=O)N1CCCC(c2ccnc(Nc3cnccn3)n2)C1 (stereo not drawn) | -39.95
CO[C@@H]1CCN(C(=O)c2ccsc2)[C@@H]2CN(CC3CC3)C[C@@H]21 | 54.01
Cc1nc(C)n(CC2CCCN2Cc2ncc(C(C)(C)C)o2)n1 (stereo not drawn) | -39.72
CCn1c(C)nnc1SCCNC(=O)Cn1cnc2ccccc2c1=O | 38.67
COCCN1CC2(CCOCC2)c2cc(NC(=O)C3CC=CC3)ccc21 | 26.31
CCc1cc(C(=O)N2CCc3nc4c(C)csc4c(=O)n3CC2)on1 | 51.32
O=C(NCC1CCOC1)c1csc(Cc2ccccc2)n1 (stereo not drawn) | 28.14
O=C(c1cscn1)N1CCC2(CN(Cc3ccoc3)C2)C1 | 46.87
Cc1noc(C)c1CN1CCc2ncnc(-c3ccc(F)cc3)c2CC1 | 49.45
CN1CC2(CCN(CC3CC3)CC2)COc2ccccc2S1(=O)=O | -22.64
Fc1ccc(CN2CCCC3(COCCN(Cc4c[nH]nn4)C3)C2)cc1 (stereo not drawn) | 23.81
COCC(=O)N[C@H]1C[C@@H](Cc2cc(CN3CCOCC3)on2)C1(C)C | 19.39
CCN(CC)C(=O)[C@@H]1C[C@H](N)CN1C(=O)c1cc2c([nH]c1=O)CCC2 | 22.89
N#CCCN(CCC#N)C(=O)CN1CCCC1Cc1cccc(F)c1 (stereo not drawn) | -43.03
Brc1cnc(NCCCOC2CCOCC2)nc1 | 21
Cc1nc(C2CCCN2C(=O)Cc2ccc(F)cc2)nc(O)c1C (stereo not drawn) | 46.57
O=C(Nc1cnn(CCN2CCOCC2)c1)c1ccccc1O | -12.48
CCN1CC(CN(C)Cc2nc(-c3cccc(Cl)c3)oc2C)CC1=O (stereo not drawn) | 32.26
Cc1nc(C(=O)N2CCN(C(C)c3ccccc3F)CC2)cs1 (stereo not drawn) | 19.06
CN(C)c1ccc(NC(=O)NCc2cccnc2N(C)C)cn1 | 1.63
COCCN1C(=O)c2ccc(C(=O)NCCc3c[nH]cn3)cc2C1=O | 34.59
O=C(NCC1CCOC1)c1csc(-c2ccc(Cl)cc2)n1 (stereo not drawn) | 5.09
